TRHR agonist – TRH receptor (human) agonism; AID 493084; TRHR cells, calcium flux fluo-8, FDSS agonist mode; 0.18% of 360,000 active; P34981; activation, % at 2 µM; in the data active = activation above about 30%
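Agonist-mode FDSS calcium read (Ex 480/Em 530, 1 s cycles) in 1536-well TRHR cells with fluo-8 dye, after 10-cycle baseline and 23 nL compound addition; TRH at EC20 (10 nM final) added afterwards for the enhancer phase.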
TRPML1 agonist – human mucolipin-1 channel agonism; Q9GZU1; TRPML1-expressing cells, Ca2+ dye fluorescence, FDSS; activation, % (concentration not given with the values); 0.12% of 410,000 active; AID 624414; in the data active = activation above about 50%; inconclusive = mostly about 30% to 49%
Target sequence (Q9GZU1 whole entry, looked up): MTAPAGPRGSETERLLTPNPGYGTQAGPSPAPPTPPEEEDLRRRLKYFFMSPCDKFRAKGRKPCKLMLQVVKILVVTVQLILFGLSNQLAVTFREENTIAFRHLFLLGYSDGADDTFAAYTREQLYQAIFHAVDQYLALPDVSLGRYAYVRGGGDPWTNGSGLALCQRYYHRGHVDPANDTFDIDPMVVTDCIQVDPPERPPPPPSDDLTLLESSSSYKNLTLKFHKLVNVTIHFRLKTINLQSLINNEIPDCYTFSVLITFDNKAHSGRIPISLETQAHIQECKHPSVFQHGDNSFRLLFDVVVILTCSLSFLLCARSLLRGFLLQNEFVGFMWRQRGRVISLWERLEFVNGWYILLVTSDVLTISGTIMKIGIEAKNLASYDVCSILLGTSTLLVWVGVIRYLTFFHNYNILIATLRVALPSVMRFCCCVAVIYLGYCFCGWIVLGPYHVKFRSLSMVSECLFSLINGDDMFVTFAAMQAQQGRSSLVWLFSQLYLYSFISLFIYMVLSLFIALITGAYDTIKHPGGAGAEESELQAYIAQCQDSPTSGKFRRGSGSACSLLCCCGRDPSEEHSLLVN
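Tet-induced TRPML1-DL cells, 1,500 per well, cultured overnight, were loaded with a no-wash Ca2+ dye for 45–90 min. Calcium fluorescence was recorded on the FDSS for 110 s after compound addition, before the EC80 agonist (4 uM 54-4) was added.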
TRPML1 blocker – blocks the human TRPML1 channel. 0.02% of 390,000 active. Q9GZU1. AID 624415. activity change, negative = inhibition, % (concentration not given with the values). TRPML1-inducible cells, Ca2+ dye fluorescence, FDSS; stronger effect = lower value; inhibition of EC80 agonist-evoked calcium signal; in the data active = activity change below about -50%; inconclusive = between about -30% and that limit;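 note: stimulus is agonist 54-4 at its EC80 concentration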
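Calcium fluorescence in TRPML1-DL cells induced overnight with Tet: a 110 s read after compound pin addition, then a 110 s antagonist read after challenge with 54-4 at 4 uM final (EC80).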
TRPV1 PAM – human TRPV1 potentiation | Q8NER1 | TRPV1-expressing cells, Fluo-8 calcium influx, capsaicin EC20 potentiation | potentiation, % at 8.33 µM | 0.02% of 320,000 active; in the data active = potentiation above about 80%; inconclusive = between about 30% and that limit
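TRPV1-expressing cells were cultured overnight at 35.5C and loaded with Fluo-8 calcium dye for 40 to 90 min at room temperature. After a 10 s baseline, compound was added and calcium influx was read kinetically for 3 min (ex 480/em 520 nm).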
TRPV1 ag – activates the human vanilloid receptor TRPV1; Q8NER1; 0.19% of 320,000 active; AID 540275; activation, % at 8.33 µM; TRPV1-expressing cells, Fluo-8 calcium influx, agonist mode; in the data active = activation above about 80%; inconclusive = between about 30% and that limit
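Cells expressing TRPV1 were dye-loaded with Fluo-8 and read kinetically: 10 s baseline, 3 min after compound (agonist portion), then 2 min after EC20 capsaicin (allosteric enhancer portion). Calcium-bound dye fluorescence at 480/520 nm.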
TRHR enhancer – allosteric enhancers of human TRH receptor | P34981 | enhancement, % at 2 µM | AID 493056 | TRHR cells, fluo-8 calcium fluorescence, EC20 TRH enhancement | 0.66% of 360,000 active; in the data active = enhancement above about 30%
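TRHR-expressing cells loaded with fluo-8 calcium dye were read kinetically (ex 480/em 530) during compound addition, then stimulated with an EC20 of TRH (10 nM final). Enhancement of the Gq-mediated intracellular calcium response was scored.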
Large screens that a line does not name were inactive; ! = repeats disagree. In the library only some 0.96% were active in any assay of this set; here they are far more common.

Nc1ccc2nc(-c3ccccc3)c(-c3ccccc3)nc2c1	TRHR agonist 32
O=C(Nc1nc2ccccc2s1)c1ccccc1	TRPV1 ag inconclusive
O=C(C[n+]1ccccc1Br)c1ccc(Cl)cc1	none (no result: TRHR agonist, TRPML1 blocker, TRPV1 PAM, TRPV1 ag, TRHR enhancer)
CSC1=NSC2=NC(=O)/C(=C\c3ccc(OC(=O)c4ccco4)cc3)C(=N)N12	none
COc1cc2nc(N(C)C)nc(NC3CCN(C)CC3)c2cc1OC	none (no result: TRHR agonist, TRPML1 blocker, TRPV1 PAM, TRPV1 ag, TRHR enhancer)
CC(=O)c1c(C)[nH]c(C(=O)NCc2ccccc2Cl)c1C	TRHR enhancer 34
O=[N+]([O-])c1ccc(O/N=[N+](\[O-])N2CCN(c3ncccn3)CC2)c([N+](=O)[O-])c1	none (no result: TRHR agonist, TRPV1 PAM, TRPV1 ag, TRHR enhancer)
CNC(=O)c1csc(-c2ccncc2)n1	none
COc1cc(C2CC(=O)OC3=C2C(=O)CC(C)(C)C3)cc(OC)c1OC (stereo not given)	TRHR enhancer 33
CCC(=O)N(CCc1ccccc1)Cc1cc2cccc(C)c2[nH]c1=O	TRPV1 ag 88 (no result: TRPML1 agonist, TRPML1 blocker)
CCOC(=O)N1CCC(n2c(SCC(=O)N3CCC(C)CC3)nc3ccccc3c2=O)CC1	TRPV1 ag 81
Cc1ccc2nc(/C(C#N)=C/c3ccc(-c4ccccc4C(=O)O)o3)[nH]c2c1	TRHR agonist 70, TRPML1 agonist inconclusive
Cc1ccc2nc(CS)[nH]c2c1	none (no result: TRHR agonist, TRPML1 blocker, TRPV1 PAM, TRPV1 ag, TRHR enhancer)
Brc1ccc[n+](CCC2CCCCC2)c1	none (no result: TRHR agonist, TRPML1 blocker, TRPV1 PAM, TRPV1 ag, TRHR enhancer)
Cc1cc2c(s1)c1cnn(Cc3ccc(Br)cc3)c(=O)c1n2C	none (no result: TRPML1 agonist, TRPML1 blocker, TRPV1 PAM, TRPV1 ag)
COc1ccc(Nc2c3c(nc4ccc(NC(=O)c5ccc(F)cc5)cc24)CCCC3)cc1OC	TRHR enhancer 42.5 (no result: TRPV1 PAM, TRPV1 ag)
O=C1CC(c2ccco2)CC2=C1C(c1cccnc1)n1nc(C(F)(F)F)nc1N2 (stereo not given)	none
COc1ccc(-c2nn3c(-c4cc(C)[nH]n4)nnc3s2)cc1	none (no result: TRHR agonist, TRPML1 blocker, TRPV1 PAM, TRPV1 ag, TRHR enhancer)
O=C(NCCNC(=O)c1ccc(Br)o1)c1ccc(Br)o1	TRHR enhancer 38
C1=Nc2ccccc2/C1=C/c1c[nH]c2ccccc12	none (no result: TRHR agonist, TRPML1 blocker, TRPV1 PAM, TRPV1 ag, TRHR enhancer)
O=C(NCc1nnc(-c2cc3ccccc3[nH]2)o1)c1ccccc1	none (no result: TRPML1 agonist, TRPML1 blocker, TRPV1 PAM, TRPV1 ag)
CSc1nc2ccc3nc(NC(=O)c4ccccc4)sc3c2s1	TRHR enhancer 37
Cc1ccc(CCNc2nc3c(S(=O)(=O)c4ccc(C)cc4)nnn3c3ccsc23)cc1	TRHR enhancer 42 (no result: TRPV1 PAM, TRPV1 ag)
CC1CCN(C(=O)Cn2c(=O)n(Cc3ccc4c(c3)OCO4)c(=O)c3ccccc32)CC1	none
O=C(Nc1cc2c3c(c1)CC(=O)N3CCC2)c1ccccc1Br	TRHR enhancer 34
CCCCNC(=O)[C@@H]1CC=C[C@@H]2CCN(C3CCCCC3)C(=O)[C@@H]21	none (no result: TRHR agonist, TRPML1 blocker, TRPV1 PAM, TRPV1 ag, TRHR enhancer)
CNC(=O)c1csc(-c2ccc(Cl)cc2)n1	TRPV1 ag 84
C[N+]1(CC(=O)c2ccc(Oc3ccc(C(=O)C[N+]4(C)CCOCC4)cc3)cc2)CCOCC1	none (no result: TRHR agonist, TRPML1 blocker, TRPV1 PAM, TRPV1 ag, TRHR enhancer)
CCOc1ccc2nc(NC3=NC(C)(C)C=C(C)N3)nc(C)c2c1	TRHR enhancer 32
CC(=O)Nc1ccc(-c2nnc(SCc3ccccc3)n2C)cc1	none (no result: TRHR agonist, TRPML1 blocker, TRPV1 PAM, TRPV1 ag, TRHR enhancer)
C=CCn1c(=N)n(CC(=O)c2ccc(Br)cc2)c2ccccc21	none
O=c1oc2c(O)cccc2cc1-c1nc2ccccc2[nH]1	TRHR agonist 199, TRPV1 ag 85, TRHR enhancer 48
O=C(Nc1cc([N+](=O)[O-])ccc1O)c1ccc2c(c1)C(=O)N(Cc1ccco1)C2=O	TRHR enhancer 39
CC(CC(=O)NCc1ccc(Cl)cc1)c1ccccc1 (stereo not given)	TRHR enhancer 34 (no result: TRPML1 agonist, TRPML1 blocker)
COc1ccc(/C(=C/Nc2cccc(Br)c2)C(C)=O)cc1OC	TRHR enhancer 40.7
CC(=O)NN1C(=O)/C(=C\c2ccc(O)cc2)SC1=S	none
CC(C)(C)n1ncc2c(=O)n(Cc3cccc(C(F)(F)F)c3Cl)cnc21	none (no result: TRHR agonist, TRPV1 PAM, TRPV1 ag, TRHR enhancer)
Cc1ccc(CNC(=O)c2ccc(-n3c(C)cc4c3CCCC4)cc2)cc1	TRHR enhancer 30.8 (no result: TRPV1 PAM, TRPV1 ag)
